In PubChem BioAssay (NCI):
Several values for one entry are separate records, joined by “and”; a condition that tells them apart may be missing. Identical values can stand only once. This is part of a sample that, as a whole, favours compounds with a hit. Of some 83,000 tested, about 20% had one in any assay.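 Single-concentration screen, 48 h exposure, 96-well plates. Endpoint: percent growth. Below 10 = active.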 Values without a mark were called inactive. Activity calls are given as the source filed them.

The compounds below were run on HL-60(TB) leukemia (assay: NCI-60 one-dose screen, 48 h (100 = growth as untreated, 0 = no growth, -100 = all killed)). Settings: 10 µM unless noted.

| SMILES | growth |
| --- | --- |
| CC(=O)N1CC(=O)NC1=S | 103% |
| CCCCCCCCOC(=O)c1ccc(O)c(OC)c1 | 30.9% |
| O=C(CC(O)c1ccccc1)Nc1ccccn1 (stereo unspecified) | 97.3% |
| Cc1sc2nc3[nH]/c(=C\c4ccc(Cl)cc4)c(=O)n3c(=O)c2c1C | 92.8% |
| CCNc1cc(-c2cccc(OC(F)(F)F)c2)nc2ccc(N3CCCC3)cc12 | -47.1% (active) |
| COc1ccc(/C=C/C(=O)O)cc1OC | 103% and 102% |
| CNS(=O)(=O)Oc1ccc(-c2ccc3occc3c2)cc1 | 100% |
| CC1=C(CC(=O)c2cccc([N+](=O)[O-])c2)C(=O)c2ccccc2C1=O | 1.83% (active) |
| O=C1NC(=O)C(CC(=O)n2c(-c3ccccc3)nc3ccccc32)C(=O)N1 | 106% |
| O=C(N/N=C/c1cccnc1)c1ccccc1Nc1cccc(C(F)(F)F)c1 | 64.8% |
| CC(C)(C)N1CCC1CN (stereo unspecified) | 125% |
| Cn1cccc1C(=O)C1C(c2cccc([N+](=O)[O-])c2)C2C3CCCCC3CN2C12C(=O)Nc1ccc(Cl)cc12 (stereo unspecified) | 17.8% |
| CC(C)(C)c1ccc(O)c(-c2ccccc2)c1 | 0.4% (active) |
| COc1cc(NCC(=O)Nc2cc(Nc3ccc(C)cc3)ncn2)c(Cl)c(OC)c1Cl | 77.2% |
| CNCCCNCCCCNCCCN1C(=O)c2ccc3c4c(ccc(c24)C1=O)C(=O)N(CCCNCc1ccccc1OC)C3=O | 23% |
| CN1CCCC1c1cccnc1 (stereo unspecified) | 105% |
